# Laboratory results published in PubChem BioAssay.
# Where “and” joins values, the source holds several entries; their conditions need not be identical. Identical values can stand only once. More than one record can exist for a structure, and the calls need not agree. Calls of active or inactive are those of the source. Rule as the data show it: active = fold change permeability below about 0.7 or above about 1.3; inactive = in between.
# Experiment: modulators of brain endothelial barrier permeability, primary screen, cell-based, FITC-avidin fluorescence, HTS (AID 1963498); also: test concentration not given here
# Settings: actives lie on both sides
row,Structure (SMILES),fold change permeability
1,CC[N+](CC)(CC)CCOc1cccc(OCC[N+](CC)(CC)CC)c1OCC[N+](CC)(CC)CC,0.8 (inactive)
2,CCOC(=O)C12CC1/C(=N\O)c1ccccc1O2 (centres undefined),1.2 (inactive)
3,Cc1cccc(/C=C/c2ccccc2)n1,1.2 (inactive)
4,CC(=O)SCC[N+](C)(C)C,0.8 (inactive)
5,O=CN(O)CCCP(=O)(O)O,2.2 (active)
6,CC1CCc2nc(N)c(C#N)c(-c3cccnc3)c2C1 (centres undefined),1 (inactive)
7,Nc1nc2[nH]cc(CCc3ccc(C(=O)N[C@@H](CCC(=O)O)C(=O)O)cc3)c2c(=O)[nH]1,0.9 (inactive)
8,CC(C)NC[C@H](O)c1ccc(O)c(O)c1,1.2 (inactive) and 1.8 (active)
9,O=c1ccn([C@@H]2O[C@H](COP(=O)(O)OP(=O)(O)O)[C@@H](O)[C@H]2O)c(=O)[nH]1,0.8 (inactive)
10,C=CC[C@H](N)C(=O)O,1 (inactive)
11,NNC(=O)CSc1nc2scc(-c3ccccc3)c2c(=O)n1-c1ccccc1,1.2 (inactive)
12,NC(=O)NO,1.1 (inactive)
13,CN1CCN(c2nc3cc(C(F)(F)F)ccc3n3cccc23)CC1,1.7 (active)
14,O=C1NCC2(CCN(CCc3ccccc3)CC2)O1,1 (inactive)
15,CCCCCCCCCCCCCCSCC(=O)O,1.6 (active)
16,O=C(O)[C@H]1NCCC[C@H]1C(=O)O,1 (inactive)
17,CC(C)=CCC/C(C)=C/COc1ccc2ccc(=O)oc2c1,2 (active)
18,Cc1ccc(CNCC2(F)CCN(C(=O)c3ccc(F)c(Cl)c3)CC2)nc1,1.3 (active)
19,Nc1nc(OCc2ccccc2)c2[nH]cnc2n1,1 (inactive)
20,N=c1c[n+](N2CCOCC2)[n-]o1,0.8 (inactive)

row,Structure (SMILES),fold change permeability
1,CCCCCCCCCCCCCCCC(=O)OC(CC(=O)O)C[N+](C)(C)C (centres undefined),1.3 (active)
2,COc1ccc(CCn2nnnc2C2(c3ccc(C)cc3)CC2)cc1,1.6 (active)
3,NC(=NCc1ccccc1)NC(=O)c1nc(Cl)c(N)nc1N,1 (inactive)
4,C[C@H](O)C(=O)C1=Nc2c(nc(N)[nH]c2=O)NC1,0.7 (active)
5,c1ccc2c(CC3=NCCN3)cccc2c1,0.9 (inactive)
6,NC/C=C\C(=O)O,1.2 (inactive)
7,CC(=O)OC(C)C[N+](C)(C)C (centres undefined),1 (inactive)
8,O=C(c1ccc2c(c1)OCCO2)N1CCCCC1,1.2 (inactive)
9,CC(N=C(NC#N)Nc1ccncc1)C(C)(C)C (centres undefined),0.9 (inactive)
10,C[N+](C)(C)CCOC(N)=O,0.9 (inactive)
11,O=C(O)CN(CCN(CC(=O)O)CC(=O)O)CCN(CC(=O)O)CC(=O)O,1 (inactive)
12,CNC[C@H](O)c1ccc(O)c(O)c1,0.8 (inactive)
13,NS(=O)(=O)c1cc2c(cc1Cl)NC=NS2(=O)=O,0.9 (inactive)
14,Cc1ccccc1N1C(=O)c2cc(S(N)(=O)=O)c(Cl)cc2NC1C (centres undefined),0.8 (inactive)
15,Cc1cc(Cn2cnc3c2C[C@@H](C(=O)O)N(C(=O)C(c2ccccc2)c2ccccc2)C3)ccc1N,1 (inactive)
16,O=c1onc2cnc3ccccc3n12,1.1 (inactive)
17,COc1cc(C(C)=O)ccc1OCCCN1CCC(c2noc3cc(F)ccc23)CC1,1.3 (active)
18,N[C@@H](Cc1c[nH]c2ccc(O)cc12)C(=O)O,1 (inactive)
19,NCCc1cnc[nH]1,1.3 (active)
